From PubChem BioAssay
Values joined by “and” are separate entries in the source; they are usually repeats but may differ in a detail not shown here. Identical values can stand only once. Active and inactive are the calls of the source.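 Rule for the calls, unless noted: active = thallium flux through the channel raised or lowered by more than 3 SD from vehicle-only wells, actives on both sides; inactive = the rest.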

Key:
[1] = blockers of polyQ-driven CASP3 activation – cell-based (AID 1583); conditions: polyglutamine-induced caspase-3 activation, cell assay; stronger effect = higher value;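 tested at 10 µM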
[2] = yeast 75Q aggregation reduction – 75Q-TubU reporter (AID 1593); conditions: Yeast 75Q polyglutamine aggregation reporter
[3] = blockers of cytochrome c efflux from mitochondria – biochemical, purified mitochondria (AID 1603); conditions: stronger effect = lower value;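 note: mouse liver mitochondria challenged with calcium chloride; signal normalized to the plate average as 100%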
[4] = polyglutamine aggregate formation blockers (AID 1604); conditions: polyglutamine-induced protein aggregation inhibition assay; stronger effect = higher value; tested at 2.5 µM
[5] = glutamate transport activators, MN-1 cells, MN-1 cell line (AID 1612); conditions: MN-1 motor neuron cells, stronger effect = higher value;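 note: tested at 1 µM final; 0% = mean of DMSO vehicle wells on each plate; positive means more glutamate uptake than control and negative means less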
[6] = signal quenchers or enhancers, Cy5 substrate/SSB – biochemical, NIH Clinical Collection, E. coli SSB, artefact control for HCV NS3 helicase inhibitor project (AID 743268; call rule not given here); conditions: Cy5-oligo bound E. coli SSB, fluorescence interference
[7] = tested on: Hepatitis C virus NS3 helicase; assay: blockers of NS3h binding to DNA – biochemical, fluorescence polarization, NIH Clinical Collection, primary screen (AID 743270; call rule not given here); conditions: NS3 helicase binding to Cy5-dT15 DNA, stronger effect = higher value, concentration not given here
[8] = target: Single-stranded DNA-binding protein (Escherichia coli (strain K12)) (UniProt P0AGE0); assay: SSB-ssDNA binding inhibitors – biochemical, fluorescence polarization, NIH Clinical Collection, counter-screen for HCV NS3 helicase inhibitor project (AID 743271; in the data active = inhibition above about 28%); conditions: E. coli SSB-DNA binding, stronger effect = higher value, concentration not given here
[9] = compounds distorting NS3 helicase fluorescence signal – biochemical, NIH Clinical Collection, artefact control for HCV NS3 helicase inhibitor project (AID 743272; call rule not given here;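 note: HCV NS3 helicase with a Cy5 labelled single stranded DNA probe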); conditions: fluorescence interference counterscreen, HCV NS3 helicase assay; stronger effect = lower value
[10] = galactose survival enhancers in mitochondrial complex I cybrids – cell-based, galactose medium, ATP luminescence, primary screen (AID 1645843;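 active = z-score of at least 1.8 in each of two replicates, scored against plate mean and spread of sample wells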;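 note: positive z means more ATP and so rescue of galactose-driven cybrid death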); conditions: complex I mutant cybrid cells, 72 h, stronger effect = higher value
F380Y/beta4 = assay: BK channel mutant inhibitors and activators – cell-based, U2OS BacMam, thallium flux, beta subunits, selectivity assay, profiling panel (AID 1259406); conditions: U2OS BacMam BK variants, at 30 µM;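 note: initial slope of Thallos dye fluorescence rise after thallium is added; log ratio against the mean of 0.3% DMSO vehicle wells on the same plate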
[11] = target: Calcium-activated potassium channel subunit alpha-1 (Homo sapiens) + Leucine-rich repeat-containing protein 26 (Homo sapiens) (UniProt Q12791+Q2I0M4); assay: as above; conditions: U2OS BacMam BK variants, F380Y/Slo1WT/gamma1, at 30 µM
Calcium-activated potassium channel subunit alpha-1 (Homo sapiens) + Leucine-rich repeat-containing protein 26 (Homo sapiens), sequence (Q2I0M4 whole entry, looked up, one chain of several): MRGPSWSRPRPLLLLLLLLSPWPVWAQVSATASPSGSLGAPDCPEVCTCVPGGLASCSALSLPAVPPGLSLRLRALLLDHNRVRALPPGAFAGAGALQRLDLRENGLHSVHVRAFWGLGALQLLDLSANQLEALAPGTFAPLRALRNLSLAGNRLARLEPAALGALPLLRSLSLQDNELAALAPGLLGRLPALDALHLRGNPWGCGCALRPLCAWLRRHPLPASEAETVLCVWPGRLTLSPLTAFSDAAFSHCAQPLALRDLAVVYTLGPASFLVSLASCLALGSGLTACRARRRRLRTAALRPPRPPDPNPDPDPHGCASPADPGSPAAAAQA

R275C = assay: as above; conditions: U2OS BacMam BK variants, at 30 µM
R275C/beta1 = assay: as above; conditions: U2OS BacMam BK variants, at 30 µM
R275C/beta2Delta = assay: as above; conditions: U2OS BacMam BK variants, at 30 µM
R275C/beta4 = assay: as above; conditions: U2OS BacMam BK variants, at 30 µM
R275C/Slo1WT/beta2 = assay: as above; conditions: U2OS BacMam BK variants, at 30 µM

## CN(C)CCCN1c2ccccc2CCc2ccc(Cl)cc21
[1]
  inhibition: -18.9%
[2]
  score: 0.98
[3]
  cytochrome c release ratio: 1.15
[4]
  inhibition of aggregation: 66.7%
[5]
  glutamate uptake change: 6.78%
[6]
  fluorescence ratio: 1 (inactive)
[7]
  inhibition: -3.18% (inactive)
[8]
  inhibition: 0.29% (inactive)
[9]
  fluorescence ratio: 1 (inactive)
[10]
  z-score: -1.52 (inactive) and -1.25 (inactive) and -0.78 (inactive)
F380Y/beta4
  log fold change Tl+ flux: 0.151 (active)
[11]
  log fold change Tl+ flux: -0.0105 (inactive)
R275C
  log fold change Tl+ flux: 0.0284 (inactive)
R275C/beta1
  log fold change Tl+ flux: 0.00748 (inactive)
R275C/beta2Delta
  log fold change Tl+ flux: -0.0594 (inactive)
R275C/beta4
  log fold change Tl+ flux: 0.278 (active)
R275C/Slo1WT/beta2
  log fold change Tl+ flux: -0.0809 (inactive)

## CCN(CCO)CCCC(C)Nc1ccnc2cc(Cl)ccc12 (centres undefined)
[1]
  inhibition: -6.7%
[2]
  score: 1.54
[3]
  cytochrome c release ratio: 0.8
[4]
  inhibition of aggregation: 27.4%
[5]
  glutamate uptake change: 0%

## CC1=C(CC(=O)O)c2cc(F)ccc2/C1=C\c1ccc(S(C)=O)cc1 (centres undefined)
[1]
  inhibition: 12.6%
[2]
  score: 0.78
[3]
  cytochrome c release ratio: 0.97
[4]
  inhibition of aggregation: 78.9%
[5]
  glutamate uptake change: 3.54%
[6]
  fluorescence ratio: 1.04 (inactive)
[7]
  inhibition: -7.73% (inactive)
[8]
  inhibition: -3.53% (inactive)
[9]
  fluorescence ratio: 1.01 (inactive)
[10]
  z-score: -0.94 (inactive) and -0.735 (inactive) and -0.12 (inactive)
F380Y/beta4
  log fold change Tl+ flux: 0.0346 (inactive)
[11]
  log fold change Tl+ flux: 0.0386 (inactive)
R275C
  log fold change Tl+ flux: -0.0121 (inactive)
R275C/beta1
  log fold change Tl+ flux: -0.0305 (inactive)
R275C/beta2Delta
  log fold change Tl+ flux: -0.0296 (inactive)
R275C/beta4
  log fold change Tl+ flux: 0.044 (inactive)
R275C/Slo1WT/beta2
  log fold change Tl+ flux: 0.0257 (inactive)
